Records with an inconclusive call do not appear. Activity calls are given as the source filed them. Calls follow the shape of the dose curve; as a rule, active = well fitted curve in the direction sought with a large enough effect; inconclusive = small, poorly fitted or top-dose-only effect, or another doubt; inactive = no such curve, though single readings can be large; an effect the other way counts as inactive or inconclusive.
Columns and labels:
[1] = biological target: Glutathione peroxidase 1 (Homo sapiens) (UniProt P07203); test: Primary qHTS Assay for Inhibitors of Recombinant Selenoprotein Glutathione Peroxidase 1 (GPX1) (AID 1845191); also: nearly all actives have a fitted effect of over 65% in size; as to activity, negative = inhibition: % is scaled to controls: 0 for no effect and ±100 for the full control effect
Glutathione peroxidase 1 (Homo sapiens), sequence (P07203 whole entry, looked up): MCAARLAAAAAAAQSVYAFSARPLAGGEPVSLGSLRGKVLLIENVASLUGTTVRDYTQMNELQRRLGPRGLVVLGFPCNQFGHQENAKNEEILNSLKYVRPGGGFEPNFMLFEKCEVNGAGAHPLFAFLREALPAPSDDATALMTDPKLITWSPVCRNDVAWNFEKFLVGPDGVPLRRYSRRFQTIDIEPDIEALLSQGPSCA
Method in brief: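 GPX1 10 nM, GR 100 nM, GSH 1 mM, NADPH 0.5 mM, CHP 0.5 mM (final). 30-min cpd preincubation, RT. Ex340/Em450 read t=0, t=15 min.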

[2] = biological target: Phospholipid hydroperoxide glutathione peroxidase GPX4 (Homo sapiens) (UniProt P36969); test: Primary qHTS Assay for Inhibitors of Recombinant Selenoprotein Glutathione Peroxidase 4 (GPX4) (AID 1845192); also: nearly all actives have a fitted effect of over 65% in size; as to activity change, negative = inhibition: series mostly up to about 50 µM; % is scaled to controls: 0 for no effect and ±100 for the full control effect
Phospholipid hydroperoxide glutathione peroxidase GPX4 (Homo sapiens), sequence (P36969 whole entry, looked up): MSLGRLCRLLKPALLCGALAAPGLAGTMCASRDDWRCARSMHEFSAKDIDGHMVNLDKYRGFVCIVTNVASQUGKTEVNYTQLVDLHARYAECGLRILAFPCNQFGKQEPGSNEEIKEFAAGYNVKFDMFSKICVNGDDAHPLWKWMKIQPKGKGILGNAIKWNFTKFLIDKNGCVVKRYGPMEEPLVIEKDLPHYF
Method in brief: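 qHTS, GR-coupled: GPX4 200 nM + cpd 30 min RT → GSH 1 mM, NADPH 0.5 mM, GR 100 nM → CHP 0.5 mM start; fluor 340/450 at t0 and t15 min; no-enzyme wells as control.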

[3] = biological target: Luciferin 4-monooxygenase (Photinus pyralis) (UniProt P08659); test: Primary firefly luciferase (FLuc) qHTS assay for identification of artifact compounds. (AID 1845220); also: nearly all actives have a fitted effect of over 60% in size;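 as to activity change, negative = inhibition: series mostly up to about 54 µM; plate controls were DMSO vehicle for no effect and no enzyme for full effect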
Method in brief: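 qHTS, 15 min compound preincubation with substrate (10 uM luciferin, 10 uM ATP) at RT, then 10 nM FLuc; 5 min; luminescence; % inhibition vs no-enzyme/DMSO controls, 4-parameter Hill fit.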

[4] = tested on: Nanoluciferase (engineered Oplophorus gracilirostris luciferase); test: Primary Nanoluciferase (NLuc) qHTS assay for identification of artifact compounds. (AID 1845222); also: series mostly up to about 54 µM
Method in brief: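 Luminescence read-out of secreted NLuc in S16 cell conditioned medium (1:55); compounds tested with 15 min RT preincubation, then Nano-Glo substrate 1:100, 5 min. % inhibition vs no-enzyme and DMSO controls, 4-parameter Hill fit.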

[5] = Primary redox qHTS assay for identification of artifact compounds. (AID 1845223);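 also: 0% = DMSO and 100% = reference compound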
Method in brief: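 Redox-cycling detection via DTT (250 uM final) oxidation coupled to Amplex Red (25 uM)/HRP (250 mU/mL) in HBSS. 15 min preincubation plus 30 min after DTT, room temperature. Ex/Em 525/598 nm; 4-parameter Hill fit against DMSO and 10 uM DA3003.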

COc1ccc(/C=C/C(=O)O[C@@H]2[C@@H](O[C@@H]3O[C@H](CO)[C@@H](O)[C@H](O)[C@H]3O)[C@@H](O)[C@H](O[C@H]3C4C=CO[C@@H](O[C@@H]5O[C@H](CO)[C@@H](O)[C@H](O)[C@H]5O)C4[C@@]4(CO)O[C@@H]34)O[C@H]2C)cc1 (stereo not given in full)
inactive: Potency [1] | Potency [2] | activity change, negative = inhibition [3] -3.03% [at 11.6 µM] | activity, negative = inhibition [4] 1.1% [at 11.6 µM] | redox activity (% of DA3003) [5] 9.47% [at 11.5 µM]

C/C(=C\CCC(C)(C)O)CCO[C@@H]1O[C@H](CO[C@@H]2O[C@@H](C)[C@H](O)[C@@H](O)[C@H]2O)[C@@H](O)[C@H](O)[C@H]1O
inactive: Potency [1] | Potency [2] | Potency [3] | Potency [4] | Potency [5]

COc1cc(C(CO)C(OC2OC(CO)C(O)C(O)C2O)c2ccc(O)c(OC)c2)ccc1O (stereo not given)
inactive: Potency [1] | Potency [2] | Potency [3] | Potency [4] | Potency [5]

CC(=O)/C=C/C1(O)C(C)(C)CC(O)CC1(C)O (stereo not given)
inactive: Potency [1] | Potency [2] | Potency [3] | Potency [4] | Potency [5]

CC(O)/C=C/C1(O)C(C)C(O)C(O[C@@H]2O[C@H](CO)[C@@H](O)[C@H](O)[C@H]2O)CC1(C)C (stereo not given in full)
inactive: Potency [1] | Potency [2] | Potency [3] | Potency [4] | Potency [5]

COc1cc(Nc2nc3ccccc3nc2NS(=O)(=O)c2cccc(NC(=O)c3ccc(C)c(OC)c3)c2)cc(OC)c1
inactive: Potency [1] | Potency [2] | Potency [3] | Potency [4] | Potency [5]

CC1CC(=O)C2C(O)(C1)CC(O)C13OC1c1c(O)cccc1C(=O)C23O (stereo not given)
inactive: Potency [1] | Potency [2] | Potency [3] | Potency [4] | Potency [5]

COc1cc(CC2COC(c3ccc(OC4OC(CO)C(O)C(O)C4O)c(OC)c3)C2CO)ccc1O (stereo not given)
inactive: Potency [1] | Potency [2] | Potency [3] | Potency [4] | Potency [5]

C[C@H]1[C@@H](O)[C@H](O)C2[C@]3(C)C([C@@H](O)[C@H]4OC(=O)[C@@H]1[C@@]24C)[C@](C)(O)C=C[C@H]3O[C@@H]1O[C@H](CO)[C@@H](O)[C@H](O)[C@H]1O (stereo not given in full)
inactive: Potency [1] | Potency [2] | Potency [3] | Potency [4] | Potency [5]

O=C(O)c1cc(C(F)(F)F)ccc1N1CC[C@H](OCc2ccccn2)C1
inactive: Potency [1] | Potency [2] | Potency [3] | Potency [4] | Potency [5]

CC(NC(=O)CC(=O)O)C(=O)Nc1ccccc1C(N)=O (stereo not given)
inactive: Potency [1] | Potency [2] | Potency [3] | Potency [4] | Potency [5]

COc1c(O[C@@H]2O[C@H](CO)[C@@H](O)[C@H](O)[C@H]2O)c(CCC(=O)O)cc2ccoc12
inactive: Potency [1] | Potency [2] | Potency [3] | Potency [4] | Potency [5]

CC/C=C/C(O)C(O)C1=C(C)C(=O)C2(O1)C(=O)NC(OC)(C(=O)c1ccccc1)C2O (stereo not given)
inactive: Potency [1] | Potency [2] | Potency [3] | Potency [4] | Potency [5]

CC1=COC(OC2OC(CO)C(O)C(O)C2O)C2C(CO)CC(OC(=O)/C=C/c3ccc(O)cc3)C12 (stereo not given)
inactive: Potency [1] | Potency [2] | Potency [3] | Potency [4] | Potency [5]

O=C(O)Cc1cn([C@@H]2OC[C@@H](O[C@@H]3O[C@H](CO)[C@@H](O)[C@H](O)[C@H]3O)[C@H](O)[C@H]2O[C@@H]2O[C@H](CO)[C@@H](O)[C@H](O)[C@H]2O)c2ccccc12
inactive: Potency [1] | Potency [2] | Potency [3] | Potency [4] | Potency [5]

CC1(C)CCC2(C(=O)O)CCC3(C)C(=CCC4C5(C)CCC(O)C(C)(CO)C5C(O)CC43C)C2C1 (stereo not given)
inactive: Potency [1] | Potency [2] | Potency [3] | Potency [4] | Potency [5]

COc1cc(C(O)C2COC(c3ccc(OC4OC(CO)C(O)C(O)C4O)c(OC)c3)C2CO)ccc1O (stereo not given)
inactive: Potency [1] | Potency [2] | Potency [3] | Potency [4] | Potency [5]

O=C(O[C@H]1[C@H](Oc2ccc(O)cc2CO)O[C@H](CO)[C@@H](O)[C@@H]1O)c1ccccc1
inactive: Potency [1] | Potency [2] | Potency [3] | Potency [4] | Potency [5]

CC(C)C(O)(CO)CCO[C@@H]1O[C@H](CO[C@H]2OC[C@](O)(CO)[C@H]2O)[C@@H](O)[C@H](O)[C@H]1O (stereo not given in full)
inactive: Potency [1] | Potency [2] | Potency [3] | Potency [4] | Potency [5]

C/C(CO)=C1/CCC23COC(C2)C(O)(C(=O)O)CCC13 (stereo not given)
inactive: Potency [1] | Potency [2] | Potency [3] | Potency [4] | Potency [5]

C=C1CC23CC1CCC2C12OC(=O)C(C)(C(O)CC1O)C2C3C(=O)O (stereo not given)
inactive: Potency [1] | Potency [2] | Potency [3] | Potency [4] | Potency [5]

CCCC(C(=O)O)c1c(C)nc2ccc(Cl)cc2c1-c1ccccc1 (stereo not given)
inactive: Potency [1] | Potency [2] | Potency [3] | Potency [4] | Potency [5]

CCC(=O)N1CCc2cc(OC)c(O)cc2C1
inactive: Potency [1] | Potency [2] | Potency [3] | Potency [4] | Potency [5]

C=C(CO)C(=O)O[C@H]1C[C@@]23O[C@@H]2CC/C(=C/[C@H]2OC(=O)C(=C)[C@H]12)CO[C@H]3O
inactive: Potency [1] | Potency [2] | Potency [3] | Potency [4] | Potency [5]

CC(=O)c1ccc(O[C@@H]2O[C@H](CO[C@@H]3OC[C@@H](O)[C@H](O)[C@H]3O)[C@@H](O)[C@H](O)[C@H]2O)cc1
inactive: Potency [1] | Potency [2] | Potency [3] | Potency [4] | Potency [5]

COc1cc2c(c(O)c1OC/C=C(\C)CC/C=C(/C)CCC=C(C)C)CN(C(CCC(=O)O)C(=O)O)C2=O (stereo not given)
inactive: Potency [1] | Potency [2] | Potency [3] | Potency [4] | Potency [5]

COC1OC(=O)C2=C1C1(C)CCCC(C)(C)C1CC2O (stereo not given)
inactive: Potency [1] | Potency [2] | Potency [3] | Potency [4] | Potency [5]

O=C(/C=C/c1ccc(O)c(O)c1)O[C@H]1[C@@H]2C=CO[C@@H](O[C@@H]3O[C@H](CO)[C@@H](O)[C@H](O)[C@H]3O)[C@@H]2[C@@]2(CO)O[C@@H]12
inactive: Potency [1] | Potency [2] | Potency [3] | Potency [4] | Potency [5]
